Common to all, as to assay: PBM; 200 nM protein, PBS
Settings in all cases: dsDNA, one strand shown

For assay [1], the target named is ALX1 (Homo sapiens, UniProt Q15699 118-204, L144V).
Assay [2] addresses ALX1 (Homo sapiens, UniProt Q15699 118-204, L144R).
Assay [3] concerns the target ALX1 (Homo sapiens, UniProt Q15699 118-204).
Assay [4] concerns the target ALX3 (Homo sapiens, UniProt O95076 139-225, N203Q).
The target of assay [5] is HOXD13 (Homo sapiens, UniProt P35453 263-343, T313R).
Assay [6] has as its target HOXD13 (Homo sapiens, UniProt P35453 263-343).
In assay [7] the target is ALX3 (Homo sapiens, UniProt O95076 139-225).
Chain of ALX3 (Homo sapiens, UniProt O95076 139-225) (O95076 139-225): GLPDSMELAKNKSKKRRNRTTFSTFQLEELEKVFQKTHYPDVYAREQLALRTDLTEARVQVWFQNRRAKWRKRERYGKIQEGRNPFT
The target of assay [8] is ALX3 (Homo sapiens, UniProt O95076 139-225, L168Q).
Chain of ALX3 (Homo sapiens, UniProt O95076 139-225, L168Q) (O95076 139-225 L168Q): as the sequence (O95076 139-225) above, with L30Q counted along it
The target in assay [9] is HOXD13 (Homo sapiens, UniProt P35453 263-343, T313A).
Chain of HOXD13 (Homo sapiens, UniProt P35453 263-343, T313A) (P35453 263-343 T313A): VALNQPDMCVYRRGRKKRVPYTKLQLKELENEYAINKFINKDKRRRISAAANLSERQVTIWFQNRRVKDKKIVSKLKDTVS
Assay [10] addresses ALX3 (Homo sapiens, UniProt O95076 139-225, L168V).
The target in assay [11] is ALX3 (Homo sapiens, UniProt O95076 139-225, N203S).
Chain of ALX3 (Homo sapiens, UniProt O95076 139-225, N203S) (O95076 139-225 N203S): as the sequence (O95076 139-225) above, with N65S counted along it

In paper PMC11006913 one finds binding signal data, which are given here for 35 sequences.

Chain of ALX3 (Homo sapiens, UniProt O95076 139-225, N203Q) (O95076 139-225 N203Q): as the sequence (O95076 139-225) above, with N65Q counted along it
Chain of ALX1 (Homo sapiens, UniProt Q15699 118-204, L144V) (Q15699 118-204 L144V): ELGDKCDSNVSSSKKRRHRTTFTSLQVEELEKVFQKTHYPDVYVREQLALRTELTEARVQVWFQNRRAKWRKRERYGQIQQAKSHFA
Chain of ALX1 (Homo sapiens, UniProt Q15699 118-204, L144R) (Q15699 118-204 L144R): as the sequence (Q15699 118-204 L144V) above, with V27R counted along it
Chain of ALX1 (Homo sapiens, UniProt Q15699 118-204) (Q15699 118-204): as the sequence (Q15699 118-204 L144V) above, with V27L counted along it
Chain of ALX3 (Homo sapiens, UniProt O95076 139-225, L168V) (O95076 139-225 L168V): as the sequence (O95076 139-225) above, with L30V counted along it
Chain of HOXD13 (Homo sapiens, UniProt P35453 263-343, T313R) (P35453 263-343 T313R): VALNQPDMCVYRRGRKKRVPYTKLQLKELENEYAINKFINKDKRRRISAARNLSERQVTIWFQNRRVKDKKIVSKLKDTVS
Chain of HOXD13 (Homo sapiens, UniProt P35453 263-343) (P35453 263-343): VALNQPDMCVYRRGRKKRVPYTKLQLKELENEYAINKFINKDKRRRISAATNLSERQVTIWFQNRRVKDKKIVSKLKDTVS

For the sequence ACCCGCTC, the binding signal is 6.49 upbm affinity estimate (log intensity, higher = more binding, comparable within an allelic series) with ALX1 [1]; 6.49 upbm affinity estimate (log intensity, higher = more binding, comparable within an allelic series) in the assay with ALX1 [2]; 6.43 upbm affinity estimate (log intensity, higher = more binding, comparable within an allelic series) with ALX1 [3].

On to ACTTTAAA, for which the binding signal is 8.62 upbm affinity estimate (log intensity, higher = more binding, comparable within an allelic series) with ALX1 [1]; 8.74 upbm affinity estimate (log intensity, higher = more binding, comparable within an allelic series) with ALX1 [2]; 8.8 upbm affinity estimate (log intensity, higher = more binding, comparable within an allelic series) with ALX1 [3].

Turning to AATGAATG, the binding signal with ALX1 [1] is 9.18 upbm affinity estimate (log intensity, higher = more binding, comparable within an allelic series); in the assay with ALX1 [2], 9 upbm affinity estimate (log intensity, higher = more binding, comparable within an allelic series); with ALX1 [3], 9.33 upbm affinity estimate (log intensity, higher = more binding, comparable within an allelic series).

As for AATCCACA, the binding signal is 8.17 upbm affinity estimate (log intensity, higher = more binding, comparable within an allelic series) in the assay with ALX1 [1] and 8.4 upbm affinity estimate (log intensity, higher = more binding, comparable within an allelic series) in the assay with ALX1 [3].

For the sequence GGACCCAC, the binding signal in the assay with ALX1 [1] was 6.45 upbm affinity estimate (log intensity, higher = more binding, comparable within an allelic series); in the assay with ALX1 [2], 6.3 upbm affinity estimate (log intensity, higher = more binding, comparable within an allelic series); in the assay with ALX1 [3], 6.26 upbm affinity estimate (log intensity, higher = more binding, comparable within an allelic series).

On to CTCCTGGA, for which the binding signal was 6.55 upbm affinity estimate (log intensity, higher = more binding, comparable within an allelic series) with ALX1 [1]; 6.53 upbm affinity estimate (log intensity, higher = more binding, comparable within an allelic series) with ALX1 [2]; 6.48 upbm affinity estimate (log intensity, higher = more binding, comparable within an allelic series) with ALX1 [3].

In the case of AGTTAGCC, the binding signal with ALX1 [1] is 7.87 upbm affinity estimate (log intensity, higher = more binding, comparable within an allelic series); in the assay with ALX1 [2], 7.7 upbm affinity estimate (log intensity, higher = more binding, comparable within an allelic series); in the assay with ALX1 [3], 8.29 upbm affinity estimate (log intensity, higher = more binding, comparable within an allelic series).

For AAGGCGTG, the binding signal was 6.54 upbm affinity estimate (log intensity, higher = more binding, comparable within an allelic series) in the assay with ALX1 [1]; 6.5 upbm affinity estimate (log intensity, higher = more binding, comparable within an allelic series) in the assay with ALX1 [2]; 6.55 upbm affinity estimate (log intensity, higher = more binding, comparable within an allelic series) with ALX1 [3].

As for ATTTGTAA, the binding signal with ALX1 [1] was 9.13 upbm affinity estimate (log intensity, higher = more binding, comparable within an allelic series); with ALX1 [2] it was 8.97 upbm affinity estimate (log intensity, higher = more binding, comparable within an allelic series); in the assay with ALX1 [3] it was 9.47 upbm affinity estimate (log intensity, higher = more binding, comparable within an allelic series).

For GTAGGTAA, the binding signal was 8.26 upbm affinity estimate (log intensity, higher = more binding, comparable within an allelic series) with ALX1 [1] and 8.54 upbm affinity estimate (log intensity, higher = more binding, comparable within an allelic series) in the assay with ALX1 [3].

On to CAAATTTG, for which the binding signal with ALX1 [1] was 9.35 upbm affinity estimate (log intensity, higher = more binding, comparable within an allelic series); with ALX1 [2], 9 upbm affinity estimate (log intensity, higher = more binding, comparable within an allelic series); in the assay with ALX1 [3], 9.69 upbm affinity estimate (log intensity, higher = more binding, comparable within an allelic series).

For the sequence AACTAAGT, the binding signal with ALX1 [1] is 8.49 upbm affinity estimate (log intensity, higher = more binding, comparable within an allelic series); with ALX1 [3], 8.92 upbm affinity estimate (log intensity, higher = more binding, comparable within an allelic series).

On to AATGAACC, for which the binding signal is 8.42 upbm affinity estimate (log intensity, higher = more binding, comparable within an allelic series) with ALX1 [1]; 8.46 upbm affinity estimate (log intensity, higher = more binding, comparable within an allelic series) with ALX1 [2]; 8.7 upbm affinity estimate (log intensity, higher = more binding, comparable within an allelic series) with ALX1 [3].

As for GGACGGCC, the binding signal in the assay with ALX1 [1] was 6.43 upbm affinity estimate (log intensity, higher = more binding, comparable within an allelic series); with ALX1 [2], 6.53 upbm affinity estimate (log intensity, higher = more binding, comparable within an allelic series); in the assay with ALX1 [3], 6.53 upbm affinity estimate (log intensity, higher = more binding, comparable within an allelic series).

Take ACATAATA: the binding signal with ALX1 [1] was 9.56 upbm affinity estimate (log intensity, higher = more binding, comparable within an allelic series); with ALX1 [2], 9.39 upbm affinity estimate (log intensity, higher = more binding, comparable within an allelic series); with ALX1 [3], 9.89 upbm affinity estimate (log intensity, higher = more binding, comparable within an allelic series).

Take CAACGGAG: the binding signal with ALX1 [1] was 6.43 upbm affinity estimate (log intensity, higher = more binding, comparable within an allelic series); with ALX1 [2], 6.49 upbm affinity estimate (log intensity, higher = more binding, comparable within an allelic series); in the assay with ALX1 [3] it was 6.47 upbm affinity estimate (log intensity, higher = more binding, comparable within an allelic series).

As for CAGCGAGA, the binding signal is 6.61 upbm affinity estimate (log intensity, higher = more binding, comparable within an allelic series) with ALX1 [1]; 6.49 upbm affinity estimate (log intensity, higher = more binding, comparable within an allelic series) with ALX1 [2]; 6.63 upbm affinity estimate (log intensity, higher = more binding, comparable within an allelic series) with ALX1 [3].

For the sequence CTCCTAGC, the binding signal with ALX1 [1] is 6.62 upbm affinity estimate (log intensity, higher = more binding, comparable within an allelic series); in the assay with ALX1 [2], 6.57 upbm affinity estimate (log intensity, higher = more binding, comparable within an allelic series); with ALX1 [3] it was 6.52 upbm affinity estimate (log intensity, higher = more binding, comparable within an allelic series).

For the sequence CAATATTC, the binding signal with ALX1 [1] is 8.3 upbm affinity estimate (log intensity, higher = more binding, comparable within an allelic series); in the assay with ALX1 [2], 8.42 upbm affinity estimate (log intensity, higher = more binding, comparable within an allelic series); with ALX1 [3], 8.48 upbm affinity estimate (log intensity, higher = more binding, comparable within an allelic series).

ATTATTGA: the binding signal is 10.4 upbm affinity estimate (log intensity, higher = more binding, comparable within an allelic series) with ALX1 [1]; 10.3 upbm affinity estimate (log intensity, higher = more binding, comparable within an allelic series) with ALX1 [2]; 10.8 upbm affinity estimate (log intensity, higher = more binding, comparable within an allelic series) with ALX1 [3].

Take CCGACGCG: the binding signal is 6.16 upbm affinity estimate (log intensity, higher = more binding, comparable within an allelic series) in the assay with ALX1 [1]; 6.27 upbm affinity estimate (log intensity, higher = more binding, comparable within an allelic series) with ALX1 [2]; 6.71 upbm affinity estimate (log intensity, higher = more binding, comparable within an allelic series) with ALX1 [3].

For the sequence CATAATAA, in the assay with ALX3 [4], the binding signal was 8.54 upbm affinity estimate (log intensity, higher = more binding, comparable within an allelic series).

Regarding ATTGGAAA, the binding signal is 8.46 upbm affinity estimate (log intensity, higher = more binding, comparable within an allelic series) in the assay with ALX1 [1]; 8.23 upbm affinity estimate (log intensity, higher = more binding, comparable within an allelic series) with ALX1 [2]; 8.59 upbm affinity estimate (log intensity, higher = more binding, comparable within an allelic series) in the assay with ALX1 [3].

In the case of GACTCGAC, the binding signal was 6.55 upbm affinity estimate (log intensity, higher = more binding, comparable within an allelic series) in the assay with ALX1 [1]; 6.63 upbm affinity estimate (log intensity, higher = more binding, comparable within an allelic series) with ALX1 [2]; 6.64 upbm affinity estimate (log intensity, higher = more binding, comparable within an allelic series) in the assay with ALX1 [3].

Regarding CGGGTGAG, the binding signal was 6.48 upbm affinity estimate (log intensity, higher = more binding, comparable within an allelic series) in the assay with ALX1 [1]; 6.58 upbm affinity estimate (log intensity, higher = more binding, comparable within an allelic series) with ALX1 [2]; 6.62 upbm affinity estimate (log intensity, higher = more binding, comparable within an allelic series) in the assay with ALX1 [3].

As for CCGAGAGC, the binding signal was 6.61 upbm affinity estimate (log intensity, higher = more binding, comparable within an allelic series) with ALX1 [1]; 6.63 upbm affinity estimate (log intensity, higher = more binding, comparable within an allelic series) with ALX1 [2]; 6.63 upbm affinity estimate (log intensity, higher = more binding, comparable within an allelic series) with ALX1 [3].

Consider CTGAATTC, for which the binding signal in the assay with ALX1 [1] was 7.73 upbm affinity estimate (log intensity, higher = more binding, comparable within an allelic series); with ALX1 [2], 7.6 upbm affinity estimate (log intensity, higher = more binding, comparable within an allelic series); with ALX1 [3] it was 7.82 upbm affinity estimate (log intensity, higher = more binding, comparable within an allelic series).

With AATTGGTC, the binding signal with ALX1 [1] was 9.84 upbm affinity estimate (log intensity, higher = more binding, comparable within an allelic series); with ALX1 [2], 9.58 upbm affinity estimate (log intensity, higher = more binding, comparable within an allelic series); with ALX1 [3], 10.2 upbm affinity estimate (log intensity, higher = more binding, comparable within an allelic series).

Take TAATAATA: the binding signal with ALX3 [4] is 8.57 upbm affinity estimate (log intensity, higher = more binding, comparable within an allelic series).

In the case of TATAATAA, the binding signal with ALX3 [4] is 8.61 upbm affinity estimate (log intensity, higher = more binding, comparable within an allelic series).

CTAGCTGC: the binding signal with ALX1 [1] was 6.42 upbm affinity estimate (log intensity, higher = more binding, comparable within an allelic series); with ALX1 [2], 6.45 upbm affinity estimate (log intensity, higher = more binding, comparable within an allelic series); with ALX1 [3] it was 6.31 upbm affinity estimate (log intensity, higher = more binding, comparable within an allelic series).

As for ATTAAAAT, the binding signal in the assay with ALX3 [4] is 8.53 upbm affinity estimate (log intensity, higher = more binding, comparable within an allelic series); with HOXD13 [5] it was 10.6 upbm affinity estimate (log intensity, higher = more binding, comparable within an allelic series); with HOXD13 [6], 11.4 upbm affinity estimate (log intensity, higher = more binding, comparable within an allelic series); in the assay with ALX3 [7] it was 11.2 upbm affinity estimate (log intensity, higher = more binding, comparable within an allelic series); with ALX3 [8], 9.54 upbm affinity estimate (log intensity, higher = more binding, comparable within an allelic series); in the assay with HOXD13 [9] it was 11.4 upbm affinity estimate (log intensity, higher = more binding, comparable within an allelic series). Moreover, the binding signal with ALX3 [10] was 9.23 upbm affinity estimate (log intensity, higher = more binding, comparable within an allelic series); in the assay with ALX3 [11], 8.6 upbm affinity estimate (log intensity, higher = more binding, comparable within an allelic series).

ATAATAAG: the binding signal with ALX3 [4] was 8.64 upbm affinity estimate (log intensity, higher = more binding, comparable within an allelic series).

For ACGATTAC, the binding signal in the assay with ALX1 [1] is 8.4 upbm affinity estimate (log intensity, higher = more binding, comparable within an allelic series); with ALX1 [2], 8.26 upbm affinity estimate (log intensity, higher = more binding, comparable within an allelic series); with ALX1 [3], 8.62 upbm affinity estimate (log intensity, higher = more binding, comparable within an allelic series).

Take AGAAGGGC: the binding signal was 6.58 upbm affinity estimate (log intensity, higher = more binding, comparable within an allelic series) in the assay with ALX1 [1]; 6.68 upbm affinity estimate (log intensity, higher = more binding, comparable within an allelic series) in the assay with ALX1 [2]; 6.45 upbm affinity estimate (log intensity, higher = more binding, comparable within an allelic series) with ALX1 [3].
